# Source: PubChem
# Only some compounds are listed: those with a hit (about 2.3% of all), similar ones and a draw of the others.
# Rtt109 HAT inh – C. albicans Rtt109 histone acetyltransferase inhibition; purified Rtt109/Vps75, ThioGlo CoA-SH fluorescence, 4 h; inhibition, % at 34.9 µM; hit rate 0.16% among 330,000; AID 540336;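 active = inhibition of at least 50% in every replicate; inconclusive = best replicate reaches 50% inhibition but some replicates fall short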
# PDI turbidity – blocks human protein disulfide isomerase activity; hit rate 0.052% among 350,000; inhibition, % at 10 µM; AID 588391; P07237; PDI insulin aggregation turbidity, A650, 90 min;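 active = mean inhibition across replicates of 30% or more, whatever share of single replicates reach that level; inconclusive = mean inhibition below 30% while every single replicate reaches 30%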
# Target sequence (P07237 whole entry, looked up): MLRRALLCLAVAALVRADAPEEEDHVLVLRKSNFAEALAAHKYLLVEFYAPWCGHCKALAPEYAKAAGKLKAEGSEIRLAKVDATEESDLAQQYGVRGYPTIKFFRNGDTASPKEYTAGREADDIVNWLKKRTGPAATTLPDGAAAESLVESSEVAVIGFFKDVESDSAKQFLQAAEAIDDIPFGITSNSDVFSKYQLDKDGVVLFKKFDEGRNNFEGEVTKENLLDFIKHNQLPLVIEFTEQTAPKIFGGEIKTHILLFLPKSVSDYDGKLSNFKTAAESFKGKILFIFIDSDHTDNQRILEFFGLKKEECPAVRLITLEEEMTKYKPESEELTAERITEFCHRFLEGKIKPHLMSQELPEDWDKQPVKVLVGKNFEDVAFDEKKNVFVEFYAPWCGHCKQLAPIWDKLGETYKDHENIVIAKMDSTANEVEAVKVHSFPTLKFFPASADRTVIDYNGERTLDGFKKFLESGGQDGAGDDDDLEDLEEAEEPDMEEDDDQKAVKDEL
# DENV2 CPE – inhibitors of DENV2 cytopathic effect; hit rate 1.7% among 350,000; CPE inhibition, % at 9.99 µM; DENV2-infected cells, cytopathic effect rescue, plate reader; in the data active = CPE inhibition above about 20%, passing the limit was not always enough; inconclusive = no clear call, values can overlap the other calls; tested in BHK-21 cells;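 note: 0% = median of neutral control wells and 100% = median of positive control wells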
# ERp5 inh – inhibitors of human ERp5 | Q15084 | ERp5 insulin aggregation, absorbance 650 nm, 90 min | inhibition, % at 9.99 µM | hit rate 0.05% among 350,000 | AID 651711;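 active = mean replicate inhibition above about 25%, with every replicate also reaching it, limit read from the data, passing the limit was not always enough; inconclusive = only one of those two criteria met; inactive = neither criterion met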
# SIRT5 block – blocks human SIRT5 desuccinylation of peptide | Purified SirT5, succinyl-peptide AMC, trypsin-coupled fluorescence | inhibition, % at 15 µM | hit rate 1.1% among 330,000; in the data active = inhibition above about 15%; inconclusive = no clear call, values can overlap the other calls
# Numbers without * were called inactive; u = inconclusive; x = not tested or not shown; ! = a repeat was not active.
SMILES,Rtt109 HAT inh,PDI turbidity,DENV2 CPE,ERp5 inh,SIRT5 block
O=C(NC1CCCC1)N1CC2(C1)[C@H](c1ccccc1)[C@@H](CO)N2CC1CCOCC1,x,x,38.1*,-0.3,12.0
Cc1noc(C)c1NC(=O)N(C)C[C@@H]1OCCCC[C@H](C)Oc2ccc(NC(=O)Nc3ccc(C(F)(F)F)cc3)cc2C(=O)N([C@@H](C)CO)C[C@@H]1C,x,x,29.6*,-6.9,4.6
COc1cc(OC)cc(C(=O)Nc2ccc3nc4n(c(=O)c3c2)CCCC4)c1,3.2,7.4,118.6*,-3.0,-0.5
C[C@@H]1CN([C@H](C)CO)C(=O)c2cccc(NC(=O)Nc3ccc4c(c3)OCO4)c2O[C@H]1CN(C)Cc1ccc(Oc2ccccc2)cc1,x,x,-6.5,32.3*,2.8
O=C(C[C@H]1CC[C@@H]2[C@H](COC[C@H](O)CN2CCC(F)(F)F)O1)NCC1CCCCC1,x,x,1.4,x,x
C[C@H]1CN([C@@H](C)CO)C(=O)c2cc(C3=CCCCC3)cnc2O[C@@H]1CN(C)CC1CCCC1,x,x,19.1,-167.5,0.4
C[C@H]1CN([C@@H](C)CO)C(=O)c2cccc(NC(=O)CCCCCC(=O)Nc3ccccc3N)c2O[C@H]1CN(C)S(=O)(=O)c1cccs1,x,x,54.8*,2.1,5.9
CNC[C@H]1OCCCC[C@H](C)Oc2ccc(NC(=O)Nc3ccccc3)cc2C(=O)N([C@H](C)CO)C[C@@H]1C,x,x,0.2,-0.3,-1.8
CCN1[C@@H]2c3ccc(/C=C/c4ccccc4)c(=O)n3C[C@@H]2[C@@H](CO)[C@@H]1C(=O)N(C)C,x,x,0.8,3.1,-6.3
C[C@H](CO)N1C[C@H](C)[C@@H](CN(C)C(=O)Nc2ccccc2)Oc2c(NC(=O)NC3CCCCC3)cccc2C1=O,2.7,6.1,63.5*,0.1,3.1
COc1ccc(NC(=O)Nc2ccc3c(c2)C(=O)N([C@H](C)CO)C[C@H](C)[C@H](CN(C)S(=O)(=O)c2ccc(C)cc2)O3)cc1,x,x,16.8,12.7,11.4
CNC[C@H]1Oc2c(NS(=O)(=O)c3ccc(Cl)cc3)cccc2C(=O)N([C@H](C)CO)C[C@H]1C,x,x,79.5*,0.5,-4.3
COc1ccc(S(=O)(=O)N[C@H]2C=C[C@H](CC(=O)NCCc3ccccc3)O[C@H]2CO)cc1,x,x,-1.5,0.4,0.9
O=C(C[C@H]1CC[C@@H]2[C@H](COC[C@@H](O)CN2Cc2cc(F)cc(F)c2)O1)NC1CCCC1,x,x,1.2,-4.1,8.6
CCCn1c(NCc2ccc(N(C)C)cc2)nc2ccccc21,0.9,-2.9,23.9*,2.8,-0.7
OC[C@@H]1[C@@H](c2ccc(-c3ccc(F)cc3)cc2)[C@H]2CN(Cc3ccncc3)CCCCN12,x,x,17.5,7.6,11.1
COc1ccc(/C=C(/NC(=O)c2ccc(OC)cc2)C(=O)NCCc2c[nH]c3ccccc23)cc1,23.0,-12.0,x,-3.5,-1.7
COc1cccc(-c2ccc3c(c2)O[C@H](CN(C)C(=O)c2ccccc2F)[C@H](C)CN([C@H](C)CO)S3(=O)=O)c1,x,-1.7,5.0,-10.0,36.6*!
Cc1noc(C)c1NC(=O)N(C)C[C@H]1Oc2ccc(NC(=O)NC(C)C)cc2CC(=O)N([C@H](C)CO)C[C@H]1C,x,x,10.6,-0.8,20.9*
COc1ccc(CN(C)C[C@H]2OCCCC[C@H](C)Oc3ccc(NS(=O)(=O)c4cccs4)cc3C(=O)N([C@H](C)CO)C[C@H]2C)cc1,x,x,52.3*,-6.0,7.0
Oc1cccc(Nc2ccccc2)c1,0.7,x,28.5*,3.5,x
COC(=O)c1c(NC(=O)CC2Sc3ccc(C(F)(F)F)cc3NC2=O)sc(C)c1C (configuration not stated),-0.2,2.8,24.7*,-2.8,x
C/C=C/c1ccc([C@@H]2[C@@H](CO)N(C(C)=O)C23CN(C(=O)c2ccncc2)C3)cc1,x,x,24.9*,-4.6,x
CC(C)CC#Cc1cnc2c(c1)C(=O)N([C@@H](C)CO)C[C@@H](C)[C@@H](CN(C)C(=O)Cc1ccncc1)O2,x,x,27.9*,-0.8,-2.0
C[C@H](CO)N1C[C@H](C)[C@H](CN(C)Cc2ccc(Oc3ccccc3)cc2)Oc2ccc(NS(=O)(=O)c3cccs3)cc2C1=O,x,x,11.4,-0.3,9.7
SMILES,Rtt109 HAT inh,PDI turbidity,DENV2 CPE,ERp5 inh,SIRT5 block
COc1ccc(NC(=O)N(C)C[C@H]2Oc3ccc(NS(=O)(=O)c4c(C)noc4C)cc3C(=O)N([C@H](C)CO)C[C@@H]2C)cc1,-16.5,6.3,22.0*,1.6,-4.2
COc1ccc(NC(=O)Nc2ccc3c(c2)C(=O)N([C@H](C)CO)C[C@H](C)[C@@H](CN(C)C(=O)C2CCCCC2)OCCCC[C@@H](C)O3)cc1,x,x,31.8*,0.6,0.2
CN(CC(=O)Nc1cccc2ccccc12)C(=O)c1ccc(NC(=O)CC#N)cc1,-1.6,-0.8,-3.2,6.9,-1.1
CN1CCN(C(=O)C[C@H]2CC[C@@H]3[C@@H](COc4ccc(NC(=O)C5CCC5)cc4C(=O)N3C)O2)CC1,x,x,24.1*,2.7,0.6
C[C@H](CO)N1C[C@H](C)[C@H](CN(C)Cc2ccc(-c3ccccc3)cc2)Oc2c(NC(=O)Nc3ccc4c(c3)OCO4)cccc2C1=O,x,x,20.8*,2.7,10.8
CC(C)NC(=O)N1[C@H](CN(C)C(=O)c2ccccc2)[C@@H](c2ccccc2)[C@@H]1CO,x,x,5.4,1.2,18.0*
COc1ccc2c3c([nH]c2c1)[C@H](CO)N(Cc1ccccn1)CC31CN(C(C)=O)C1,x,x,46.6*,x,x
C/C(CC(=O)Nc1ccc(Cl)c(Cl)c1)=N\NC(=O)Cc1ccccc1,1.0,2.3,50.8*,16.3,-2.9
C/C(=N/NC(=O)CNc1ccc(C)cc1)c1ccc(Br)s1,-5.0,9.6,4.0,1.0,1.8
CCCCCCNC(=O)c1ccc(Br)o1,-1.9,1.7,9.2,-0.2,32.2*
COc1ccc(NC(=O)N(C)C[C@H]2Oc3c(NS(=O)(=O)c4cn(C)cn4)cccc3C(=O)N([C@@H](C)CO)C[C@@H]2C)cc1,x,x,25.6*,-4.7,3.2
CO[C@@H]1CN(C)C(=O)c2cc(NS(C)(=O)=O)ccc2OC[C@@H](C)N(C(=O)c2ccc3c(c2)OCO3)C[C@@H]1C,x,x,-6.4,-2.4,x
CCNC(=O)C[C@H]1CC[C@@H]2[C@H](COC[C@@H](O)CN2C(=O)c2cc(Cl)cc(Cl)c2)O1,x,x,-5.5,-0.7,-2.5
COc1ccc(CNC(=O)N(C)C[C@H]2OCc3ccccc3-c3c(n(C)c4ccccc34)C(=O)N([C@@H](C)CO)C[C@@H]2C)cc1,x,x,-4.4,-4.5,4.5
CCN(C[C@H]1[C@@H](c2ccc(-c3ccccc3)cc2)[C@@H](CO)N1C(C)=O)C(C)=O,x,x,8.8,7.8,-0.8
N#C[C@H]1[C@@H](c2ccccc2-c2cccc(F)c2)[C@@H](CO)N1C(=O)C1CCCCC1,x,x,11.3,10.1,-1.9
CCCCCCN1CCN(C2CN(C3CCCCC3)S(=O)(=O)C2)CC1 (configuration not stated),x,x,7.5,3.0,38.7*
O=C(CCS(=O)(=O)Cc1ccccc1)Nc1nncs1,17.8,3.8,11.3,-3.0,18.8*
CO[C@H]1CN(C)C(=O)c2cc(NS(C)(=O)=O)ccc2OC[C@H](C)N(C(=O)c2ccc3c(c2)OCO3)C[C@@H]1C,x,x,41.7*,-1.3,x
CC(=O)Oc1ccc(C2OC(=O)c3ccccc3N2C(C)=O)cc1 (configuration not stated),3.6,32.1*,x,x,x
